Assay [1] concerns the target Cell division control protein 42 homolog (Homo sapiens) (UniProt P60953). Kind of assay: inhibition of fluorescent GTP binding to constitutively active Cdc42 – biochemical, multiplex bead flow cytometry, Bodipy-FL-GTP, dose response (AID 1333;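 active means fitted half-maximal concentration within the tested dose range, moderate curve steepness, a statistically real signal drop, and little compound fluorescence or tag-binding interference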).
The target is the same in assay [2]. Kind of assay: inhibition of fluorescent GTP binding to wildtype Cdc42 – biochemical, multiplex bead flow cytometry, Bodipy-FL-GTP, dose response (AID 1334;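 active means fitted half-maximal concentration within the tested range, moderate curve steepness, significant signal drop, and little compound fluorescence or bead-linkage interference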). The conditions noted are these: bead-based flow cytometry, Bodipy-FL-GTP binding to GST-Cdc42; at 100 µM (top of the series) unless noted.
Assay [3] concerns the target GTPase HRas (Homo sapiens) (UniProt P01112). Kind of assay: Ras wt fluorescent GTP loading blockade – biochemical, wildtype, multiplex bead flow cytometry, dose response (AID 1335;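 active means fitted half-maximal concentration within 10 nM to 100 µM, steepness 0.5 to 2, significant signal drop, low assay interference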). The settings on record: bead-based flow cytometry, Bodipy-GTP binding to GST-Ras; at 100 µM (top of the series) unless noted.
Assay [4] deals with Ras-related protein Rab-7a (dog), GTP binding. Kind of assay: blockers of fluorescent GTP binding to Rab7 – biochemical, wildtype, multiplex bead flow cytometry, dose response (AID 1336).
Assay [5] has as its target Ras-related C3 botulinum toxin substrate 1 (Homo sapiens) (UniProt P63000). Kind of assay: inhibition of wildtype Rac1 nucleotide loading – biochemical, multiplex bead flow cytometry, dose response (AID 1340;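 active means dose curve with midpoint inside tested range, moderate steepness, plateau gap beyond fit error, low compound glow and bead-link interference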). The conditions noted are these: GST-Rac1 beads, Bodipy-FL-GTP binding; at 100 µM (top of the series) unless noted. (In general: In flow cytometry, cells or beads pass a laser one at a time.)

Assay [6] deals with GTPase HRas (Homo sapiens) (UniProt P01112). Kind of assay: blockade of GTP loading onto mutant Ras – biochemical, activated mutant, multiplex bead flow cytometry, dose response (AID 1341;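 active means dose-response curve with midpoint inside the tested range, moderate steepness, significant amplitude and little compound fluorescence or bead-attachment interference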;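 further: GST-tagged constitutively activated Ras mutant immobilized on beads and multiplexed with other GTPases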).
Chain of GTPase HRas (Homo sapiens) (P01112 whole entry, looked up): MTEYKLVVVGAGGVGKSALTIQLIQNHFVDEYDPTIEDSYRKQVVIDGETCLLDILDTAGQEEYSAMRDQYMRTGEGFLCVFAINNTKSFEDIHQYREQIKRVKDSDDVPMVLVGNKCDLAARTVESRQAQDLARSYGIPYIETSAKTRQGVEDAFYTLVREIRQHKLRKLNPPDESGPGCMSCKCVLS

For part of these data: Entries with a potency or affinity are not part of this list. Calls of active or inactive are those of the source. Unless noted, how the calls were made is not given here.

The source of these data is PubChem BioAssay.

Chain of Cell division control protein 42 homolog (Homo sapiens) (P60953 whole entry, looked up): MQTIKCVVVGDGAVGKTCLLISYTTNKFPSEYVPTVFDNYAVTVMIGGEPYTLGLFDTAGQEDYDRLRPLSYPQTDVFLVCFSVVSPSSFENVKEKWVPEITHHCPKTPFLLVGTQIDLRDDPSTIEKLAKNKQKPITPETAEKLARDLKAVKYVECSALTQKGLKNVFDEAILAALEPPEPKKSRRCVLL

In the case of `COc1ccc(-n2c(NC(=O)c3ccc(Br)o3)c(C#N)c3nc4ccccc4nc32)cc1`, the outcome in assay [1], in assay [4] and in assay [6] was inactive. In addition, in assay [2], the fluorescence, percent of control (lower = inhibition) came to 24.6%. The GTP binding, percent of control in assay [3] was 72.7%. Further, the GTP binding signal, raw median fluorescence (lower = inhibition) (MCF (arbitrary fluorescence units)) in assay [5] worked out at 169.

`COc1ccc(N(CC(=O)Nc2cccc(C)c2C)S(=O)(=O)c2c(C)n[nH]c2C)cc1`: the call in assay [1], in assay [4] and in assay [6] was inactive. The fluorescence, percent of control (lower = inhibition) in assay [2] was determined as 33.4%. In addition, the GTP binding, percent of control in assay [3] was found to be 74.3%. In addition, in assay [5], the GTP binding signal, raw median fluorescence (lower = inhibition) (MCF (arbitrary fluorescence units)) stood at 170.

As to `COc1ccc(OC)c(CCNCc2ccc(C(=O)O)s2)c1`, the result in assay [1], in assay [4] and in assay [6] was inactive. Further, the fluorescence, percent of control (lower = inhibition) in assay [2] was 58.4%. This molecule also displayed a GTP binding, percent of control in assay [3] of 82.2%. This molecule also showed a GTP binding signal, raw median fluorescence (lower = inhibition) (MCF (arbitrary fluorescence units)) in assay [5] of 35.9.

For `Cc1ccc(-n2c(=O)cc(N3CCN(C(=O)c4ccco4)CC3)[nH]c2=O)cc1`, the molecule was called inactive in assay [1], in assay [4] and in assay [6]. In assay [2], this molecule showed a fluorescence, percent of control (lower = inhibition) of 36.6%. For the same molecule, the GTP binding, percent of control in assay [3] stood at 81.3%. This molecule had a GTP binding signal, raw median fluorescence (lower = inhibition) (MCF (arbitrary fluorescence units)) in assay [5] of 286.

Consider `COc1ccc(CNc2nc3c(c(=O)n(Cc4ccc(Cl)cc4)c(=O)n3C)n2C)cc1`, for which the call in assay [1], in assay [4] and in assay [6] was inactive. The molecule further gave a fluorescence, percent of control (lower = inhibition) in assay [2] of 29.3%. Moreover, in assay [3], the GTP binding, percent of control was 80.3%. Besides, the GTP binding signal, raw median fluorescence (lower = inhibition) (MCF (arbitrary fluorescence units)) in assay [5] is 228.

Turning to `COc1ccc(-n2c(C)cc(/C=C3\SC(=S)N(Cc4ccco4)C3=O)c2C)cc1`, the call in assay [1], in assay [4] and in assay [6] was inactive. Also, in assay [2], the fluorescence, percent of control (lower = inhibition) stood at 75.8%. Moreover, in assay [3], the GTP binding, percent of control amounted to 89.9%. Also, in assay [5], the GTP binding signal, raw median fluorescence (lower = inhibition) (MCF (arbitrary fluorescence units)) was determined as 230.

On to `N=C1/C(=C\c2ccc(SCc3ccco3)o2)C(=O)N=C2SC=NN12`, for which the molecule was called inactive in assay [1], in assay [4] and in assay [6]. The fluorescence, percent of control (lower = inhibition) in assay [2] amounted to 64.2%. In assay [3], the GTP binding, percent of control stood at 108%. This molecule also displayed a GTP binding signal, raw median fluorescence (lower = inhibition) (MCF (arbitrary fluorescence units)) in assay [5] of 112.

Regarding `Cc1ccc(N=Nc2c(N)[nH]n3c(=O)cc(-c4ccccc4)nc23)cc1`, the result in assay [1], in assay [4] and in assay [6] was inactive. Besides, the fluorescence, percent of control (lower = inhibition) in assay [2] is 64.1%. The GTP binding, percent of control in assay [3] came to 125%. Besides, in assay [5], the GTP binding signal, raw median fluorescence (lower = inhibition) (MCF (arbitrary fluorescence units)) was 118.

Take `COc1cc(/C=C2/SC(=Nc3ccc(O)cc3)NC2=O)cc(OC)c1O`: the call in assay [1], in assay [4] and in assay [6] was inactive. Besides, in assay [2], the fluorescence, percent of control (lower = inhibition) was found to be 39.8%. Besides, in assay [3], the GTP binding, percent of control was 84.1%. The molecule further showed a GTP binding signal, raw median fluorescence (lower = inhibition) (MCF (arbitrary fluorescence units)) in assay [5] of 231.

As to `COc1ccc2nc(C)cc(SCC(=O)N/N=C/c3ccc(O)c(O)c3)c2c1`, the molecule was called inactive in assay [1], in assay [4] and in assay [6]. This molecule registered a fluorescence, percent of control (lower = inhibition) in assay [2] of 35%. The GTP binding, percent of control in assay [3] is 75.8%. In assay [5], this molecule returned a GTP binding signal, raw median fluorescence (lower = inhibition) (MCF (arbitrary fluorescence units)) of 164.

Turning to `COc1cccc(NC(=O)CSc2nc3c([nH]c4ccccc43)c(=O)n2C)c1`, the outcome in assay [1], in assay [4] and in assay [6] was inactive. The fluorescence, percent of control (lower = inhibition) in assay [2] stood at 42.8%. This molecule registered a GTP binding, percent of control in assay [3] of 92.1%. In addition, the GTP binding signal, raw median fluorescence (lower = inhibition) (MCF (arbitrary fluorescence units)) in assay [5] is 293.

As for `CCOC(=O)Cn1nnnc1C(CC)N(Cc1ccccc1)Cc1cc2cc(C)ccc2[nH]c1=O` (stereo not given), the result in assay [1], in assay [4] and in assay [6] was inactive. Besides, in assay [2], the fluorescence, percent of control (lower = inhibition) amounted to 83.7%. This molecule also returned a GTP binding, percent of control in assay [3] of 155%. The same molecule displayed a GTP binding signal, raw median fluorescence (lower = inhibition) (MCF (arbitrary fluorescence units)) in assay [5] of 182.

For `Cc1cc(C)n(C(=O)CNC(=O)c2ccc3c(c2)OCCO3)n1`, the call in assay [1], in assay [4] and in assay [6] was inactive. Further, the fluorescence, percent of control (lower = inhibition) in assay [2] worked out at 53.2%. The molecule further returned a GTP binding, percent of control in assay [3] of 61.7%. Further, in assay [5], the GTP binding signal, raw median fluorescence (lower = inhibition) (MCF (arbitrary fluorescence units)) amounted to 200.

Turning to `Cc1ccc2nc(CSc3nc(C)cc(C)c3C#N)[nH]c2c1`, the call in assay [1], in assay [4] and in assay [6] was inactive. In assay [2], this molecule had a fluorescence, percent of control (lower = inhibition) of 35.3%. In addition, the GTP binding, percent of control in assay [3] was 77.6%. The molecule also had a GTP binding signal, raw median fluorescence (lower = inhibition) (MCF (arbitrary fluorescence units)) in assay [5] of 242.

On to `O=C(c1nn2c(C(F)(F)F)cc(-c3ccc(F)cc3)nc2c1Cl)N1CCOCC1`, for which the result in assay [1], in assay [4] and in assay [6] was inactive. This molecule also yielded a fluorescence, percent of control (lower = inhibition) in assay [2] of 48.9%. The same molecule gave a GTP binding, percent of control in assay [3] of 62.6%. Also, the GTP binding signal, raw median fluorescence (lower = inhibition) (MCF (arbitrary fluorescence units)) in assay [5] was found to be 189.
